PrP 5UTR inh – suppresses PrP 5' UTR mRNA reporter expression | cell-based PrP 5' UTR mRNA reporter, plate reader | inhibition, % (concentration not given with the values) | 0.35% of 340,000 active; in the data active = inhibition above about 52%; also: 0 = median of the neutral control wells
PrPC TRFRET – inhibitors of human cell surface prion protein PrPC. P04156. TR-FRET read-out. inhibition, % at 13.8 µM. 0.43% of 370,000 active. AID 720596; in the data active = inhibition above about 24%; also: 0% = median of the test wells and 100% = reference compound wells
Mtb FBA inh – inhibits M. tuberculosis FBA enzyme. 2.3% of 360,000 active. P9WQA3. inhibition, % at 1 µM. purified M. tuberculosis FBA, fluorescence read-out; in the data active = inhibition above about 27%;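 also: 0% = vehicle and 100% = reference inhibitor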
Target sequence (P9WQA3 whole entry, looked up): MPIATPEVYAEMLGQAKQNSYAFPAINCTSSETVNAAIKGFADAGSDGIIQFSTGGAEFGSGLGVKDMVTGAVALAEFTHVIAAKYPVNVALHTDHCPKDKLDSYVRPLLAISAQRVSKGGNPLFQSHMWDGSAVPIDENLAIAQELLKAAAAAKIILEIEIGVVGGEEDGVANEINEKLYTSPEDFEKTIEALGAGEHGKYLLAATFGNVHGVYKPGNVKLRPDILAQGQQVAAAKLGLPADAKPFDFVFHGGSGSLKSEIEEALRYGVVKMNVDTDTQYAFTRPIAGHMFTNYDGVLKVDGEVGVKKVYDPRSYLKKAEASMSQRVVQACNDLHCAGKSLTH
GDH-TPI inh – inhibits GDH-TPI coupling enzymes, artifact for Mtb FBA screen; GDH-TPI coupled enzyme counterscreen, NADH absorbance; inhibition, % at 4.8 µM; 1.2% of 360,000 active; AID 588335; in the data active = inhibition above about 30%;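 also: 0% = DMSO wells and 100% = wells lacking the enzyme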
BJeLR viability – kills HRASV12-expressing BJeLR cells. AID 1554. 0.17% of 300,000 active. BJeLR (HRASV12) viability, CellTiter-Glo ATP luminescence, 48 h. inhibition, % (concentration not given with the values); in the data active = inhibition above about 50%; inconclusive = no clear call, values can overlap the other calls
PfHsp40 yeast – restores yeast growth despite PfHsp40 toxicity; S. cerevisiae expressing PfHsp40, growth rescue, ATP luminescence; growth rescue, % at 12.5 µM; 0.68% of 340,000 active; in the data active = growth rescue above about 28%, passing the limit was not always enough; inconclusive = no clear call, values can overlap the other calls;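 also: yeast W303a lacking pdr1 and pdr3 grown in galactose medium; growth measured after three days at 30 °C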
Active calls of the source: *; ? = inconclusive; · = not tested or not shown; + = active, no number. The list is not random: actives were taken first. Their share in the collection is about 4.5%.

SMILES	PrP 5UTR inh	PrPC TRFRET	Mtb FBA inh	GDH-TPI inh	BJeLR viability	PfHsp40 yeast
C[C@H](N)C(=O)NC[C@H]1O[C@@H](n2cnc3c(N)ncnc32)[C@H](O)[C@@H]1O	-9.6	-6.3	-1.8	9.4	·	-2.3
C[C@H]1CCCC(=O)N[C@@H](c2ccccc2)[C@@H](C)CCCC(=O)N[C@H]1c1ccccc1	·	-8.0	·	·	·	·
Cc1ccc(C(=O)NC(=S)NNC(=O)c2ccccc2)cc1	-0.5	6.2	-0.1	21.4	-5.0	39.3*
Nc1cc2c(cc1Br)-c1ccccc1C2=NO	-42.2	-13.4	3.9	17.0	·	47.2*
CCC(=O)/C=C1\Sc2ccc(OC)cc2N1CC	-11.3	7.2	-0.3	31.1*	-6.9	1.9
Cc1ccccc1OCC(=O)Nc1nnc(-c2ccncc2)s1	-2.4	6.8	18.4	33.3*	-2.1	2.4
CC(=O)c1cc(-c2ccc(Cl)c(C(F)(F)F)c2)c(=O)n2c1CCC2	·	4.3	·	·	·	·
O=C(Nc1cccnc1)c1cc2c(ccc3ccccc32)o1	-69.8	·	0.5	31.8*	2.4	0.2
COC(=O)c1ccc2c(CCO)c[nH]c2c1	-43.3	-1.3	+	17.4	-7.6	-1.7
CC(/C=N\NC(=O)CN1CCN(Cc2ccccc2)CC1)=C\c1ccco1	-28.7	-6.8	-5.6	52.9*	-4.1	-0.4
O=[N+]([O-])c1ccc2[nH]c(O)c(N=NC(=S)Nc3cccnc3)c2c1	-15.8	-15.8	-22.8	8.9	4.2	40.8*
COC(=O)[C@]12C[C@H](CC(=O)NCc3ccc(C)o3)C(=O)N(Cc3ccco3)C1=C[C@H](COCc1ccccc1)O[C@@H]2C	·	3.7	·	·	·	·
COc1ccc(C2=Nn3c(nnc3-c3ccccn3)SC2)cc1OC	16.8	-7.6	-0.1	34.9*	8.9	1.0
COc1ccc(-c2oc3ccc(-c4ccc5c(c4)OCO5)cc3c2C#CC2(O)CCCCC2)cc1	-7.0	3.5	44.7*	54.3*	2.8	-0.5
CCNC(=O)CC1C(=O)N(c2cccc(C)c2)C(=O)N1CCC(C)C (centres undefined)	-16.9	3.0	-2.4	2.8	-1.8	1.1
CCOC(=O)c1cnc2ccc(C(=O)OC)cc2c1NCCN1CCOCC1	-22.9	2.6	4.9	20.8	-6.8	-0.5
O=C(NN=Cc1ccc([N+](=O)[O-])cc1)c1ccncc1	-10.9	-15.8	0.0	39.7*	·	-1.9
O=C(/C=C1\OCc2ccccc21)c1ccccc1	·	-4.8	·	·	·	·
CCCCNC(=S)N1CCN(c2ccc(C(C)=O)cc2)CC1	-15.4	-3.0	-0.7	34.8*	-3.9	1.7
Cc1noc(/C=C/N(C)C)c1S(=O)(=O)N(C)CC(=O)NC1CCCCC1	-9.0	0.8	4.8	51.3*	4.3	0.4
OC(c1ccccc1)(c1ccccc1)C1CCN(CCCOc2ccc(Cl)cc2)CC1	·	-12.8	·	·	·	·
O=C(c1ccc(F)cc1)C1CCN(CCn2c(=S)[nH]c3ccccc3c2=O)CC1	·	·	·	·	9.6	·
COc1ccc(/C=C/C(=O)Nc2ccccc2C(=O)O)cc1OC	-4.3	-2.4	4.5	46.9*	-2.3	1.0
COC(=O)[C@H]1C[C@@]2(n3ccc4ccccc43)c3ccccc3N(S(=O)(=O)c3ccccc3)[C@H]2N1C(=O)CNC1CCCCC1	·	-2.4	·	·	·	·
COC(=O)[C@]12C[C@H](CC(=O)NCc3cccc4ccccc34)C(=O)N(Cc3ccco3)C1=C[C@H](C1CCCC1)O[C@@H]2C	·	8.8	·	·	·	·
SMILES	PrP 5UTR inh	PrPC TRFRET	Mtb FBA inh	GDH-TPI inh	BJeLR viability	PfHsp40 yeast
O=C(Cn1nc(-c2ccccc2)c2ccccc21)Oc1ccccc1	·	8.7	·	·	·	·
Cc1c(N=C2NN=C(c3c[nH]c4ccccc34)CS2)c(=O)n(-c2ccccc2)n1C	-10.2	-5.5	0.3	50.0*	4.5	1.3
Cc1cccc(C)c1NC(=O)Nc1nnc([C@H]2C[C@H](O)[C@@H](CO)O2)s1	·	-5.1	-3.4	3.6	·	·
O=C1CCCCCN1C(=O)c1ccccc1	-18.7	-0.5	-2.0	-1.4	·	-1.5
CCSC(=S)c1c(C)[nH]n(-c2ccccc2)c1=O	-29.9	-5.5	-1.1	5.4	7.9	34.0*
N#C/C(=C\c1cccs1)C(=O)c1ccccc1Cl	·	10.1	·	·	62.6*	·
CSCCCNC(=O)c1oc(=O)c2ccccc2c1-c1ccc(C)cc1	·	-1.9	·	·	·	·
CCOc1cc(/C=N\NC(=O)C2C(=O)NCC2c2ccccc2)ccc1OC (centres undefined)	5.0	2.1	1.5	13.8	-1.0	-1.9
CN=c1scc(-c2ccccc2F)n1/N=C/c1ccc(O)c(O)c1O	39.8	-6.5	-3.6	11.4	10.0	30.1*
C=C1C(=O)O[C@@H]2C[C@@H](C)[C@H]3C=CC(=O)[C@]3(O)C[C@@H]12	-7.2	-10.2	2.9	-1.4	65.9*	0.1
CC(=O)N1c2ccc(S(=O)(=O)NCCC(=O)NCCc3cccc(C)c3)cc2CC1C (centres undefined)	-5.8	0.5	0.5	3.6	-12.2	67.7*
O=C1C2C3C=CC(CC3)C2C(=O)N1/N=C/c1ccc(O)cc1 (centres undefined)	-47.1	1.7	-2.3	31.9*	-8.3	1.2
O=S(=O)(O)CCS	-13.9	-1.6	-0.6	8.8	2.8	-1.3
Cc1cccc(-c2c(NC(=O)c3ccco3)oc3c(C)cccc3c2=O)c1	-24.5	1.8	-2.2	13.6	-4.5	-1.6
Cc1ccc(OCC(=O)N/N=C\c2c(C)n(C)c3ccccc23)c([N+](=O)[O-])c1	-22.0	·	1.6	31.5*	0.0	0.5
Cc1oc2cc3oc(=O)c(CCC(=O)N4CCC(C(=O)O)(c5ccccc5)CC4)c(C)c3cc2c1C	·	9.9	3.3	9.0	·	·
Cc1ccccc1C(=O)NC1CCCCN(Cc2cccc(Cl)c2)C1=O (centres undefined)	·	-8.2	·	·	·	·
O=C(COc1ccc2c3c(c(=O)oc2c1)CCC3)N1CCCC1	-11.6	6.1	25.8	5.5	-6.6	24.2
Cc1c(C)c2c(OCC(=O)N3CCC(O)CC3)cc3c(c2oc1=O)CCC(C)(C)O3	25.7	-7.7	+	31.4*	-1.4	-0.8
COc1ccc(/C=C2/CN(Cc3ccc(OC)cc3OC)C3=N[C@H](c4ccccc4)CC(=O)N32)cc1	·	-2.2	·	·	·	·
Nc1[nH]nc2nc(-c3ccccc3)[nH]c(=O)c12	-24.7	-1.5	0.0	-3.2	5.4	0.1
Cc1ccccc1Oc1ccc(-c2nc(N)nc(N)n2)cc1	-27.7	7.5	1.6	-5.0	5.2	118.8*
Cc1ccccc1S(=O)(=O)NC(=O)C1(C)CCN1C(=O)C1(c2ccc(Cl)cc2)CCC1 (centres undefined)	·	3.3	0.3	3.6	·	·
